HT1080 IDH1KD tx = kills HT-1080 cells with IDH1 knockdown; HT-1080 IDH1 knockdown viability, ATP luminescence, 48 h; Potency, µM (highest dose often 46.1 µM), for the others: at the top dose activity, negative = toxicity, hits mostly cytotoxic; 2% of 360,000 active;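 further: potency means the concentration at half of the fitted maximal effect; 0% = DMSO wells and -100% = cell-free medium wells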
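In this qHTS, HT-1080 cells depleted of IDH1 are exposed for 48 h at 37 °C to compound titrations. Toxicity is scored from CellTiter-Glo luminescence, with DMSO as full viability and medium alone as none.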
IL1B secr inh = inflammasome signaling inhibition, IL-1 beta readout. THP-1 LPS/ATP IL-1B secretion, AlphaLISA, 16 h; hits give low values. activity change, % at 57.5 µM. 4.7% of 360,000 active; in the data active means activity change below about -50%; inconclusive means mostly about -30% to -49%
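THP-1 cells pretreated 1 hr with compounds (up to 57.5 uM final), then stimulated with LPS (250 ng/mL final) plus ATP (1.25 mM final); secreted IL-1B measured by AlphaLISA after 16 hr, decreased signal indicating inhibition.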
TDP1 cell CPT = growth inhibition of DT40 Tdp1-/-;hTDP1 cells with camptothecin (screen for TDP1 inhibitors). chicken DT40 Tdp1-/-;hTDP1 cells + 20 nM CPT, ATP luminescence, 48 h. Potency, µM (doses to about 46.2 µM), inactives show at the top dose activity change, negative = growth inhibition, usual class: inhibitors. 12% of 420,000 active. AID 686979; further: potency means the concentration at half of the fitted maximal effect; nearly all actives have a fitted effect of over 55% in size
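Cell growth measured by CellTiter-Glo luminescence after a minimum 48 h, 37 C compound exposure with 20 nM CPT in Tdp1-knockout DT40 cells stably expressing hTDP1, seeded 400/well; qHTS titration format.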
DT40 TDP1 no CPT = qHTS for Inhibitors of human tyrosyl-DNA phosphodiesterase 1 (TDP1): qHTS in cells in absence of CPT; 15% of 420,000 active; Potency, µM (highest dose often 46.2 µM), inactives show at the top dose activity change, negative = growth inhibition, actives largely listed as inhibitors; DT40 Tdp1-/- hTDP1 cells, no CPT, ATP luminescence, 48 h; AID 686978, 2013; further: potency means the concentration at half of the fitted maximal effect; nearly all actives have a fitted effect of over 55% in size
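Stably hTDP1-transfected Tdp1-null chicken DT40 cells were treated with library compounds minus camptothecin and grown for at least 48 hr at 37 °C, after which cellular ATP was quantified by luminescence.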
ALOX12 inh = inhibitors of human 12S-lipoxygenase ALOX12 | 1.1% of 580,000 active | P18054 | AID 1671190 | Potency, µM (titrated, usually from 108 µM), for the others: at the top dose activity change, negative = inhibition, most hits filed as inhibitors | purified 12hLO, xylenol orange hydroperoxide absorbance; further: potency means the concentration at half of the fitted maximal effect
Target sequence (P18054 whole entry, looked up): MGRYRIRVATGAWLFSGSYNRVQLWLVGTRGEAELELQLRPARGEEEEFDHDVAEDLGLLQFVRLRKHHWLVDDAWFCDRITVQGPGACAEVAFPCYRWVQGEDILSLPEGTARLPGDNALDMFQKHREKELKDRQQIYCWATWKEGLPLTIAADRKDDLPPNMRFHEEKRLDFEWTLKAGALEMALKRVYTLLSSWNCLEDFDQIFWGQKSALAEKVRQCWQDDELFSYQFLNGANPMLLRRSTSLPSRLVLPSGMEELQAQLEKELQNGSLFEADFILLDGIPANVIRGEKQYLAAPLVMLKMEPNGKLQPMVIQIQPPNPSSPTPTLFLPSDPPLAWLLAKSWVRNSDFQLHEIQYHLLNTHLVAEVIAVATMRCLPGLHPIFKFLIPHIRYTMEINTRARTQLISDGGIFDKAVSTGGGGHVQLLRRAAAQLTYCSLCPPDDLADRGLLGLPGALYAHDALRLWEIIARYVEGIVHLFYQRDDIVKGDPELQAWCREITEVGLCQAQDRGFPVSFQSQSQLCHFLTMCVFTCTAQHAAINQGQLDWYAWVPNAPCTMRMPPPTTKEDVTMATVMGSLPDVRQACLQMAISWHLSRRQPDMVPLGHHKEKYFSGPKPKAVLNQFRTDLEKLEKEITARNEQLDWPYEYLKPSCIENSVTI
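Purified human 12hLO at 150 nM in 25 mM Hepes, 0.01% Triton X-100, pH 7.0, preincubated 15 min at room temperature with compound. Reaction started with 40 uM arachidonic acid, 30 min at room temperature. Hydroperoxide measured by Fe-xylenol orange, 573/405 nm absorbance ratio.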
HT1080-NT tox = kills 2HG-producing HT-1080-NT fibrosarcoma cells; HT-1080-NT fibrosarcoma viability, CellTiter-Glo ATP luminescence, 48 h; Potency, µM (highest dose often 46.1 µM), inactives show top-dose activity, negative = less viability, usual class: cytotoxic; 1.6% of 360,000 active;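 further: NT is the 2HG producing partner of a matched IDH1 knockdown line; potency means the concentration at half of the fitted maximal effect; 0% = DMSO-treated cells and -100% = media-only wells without cells; nearly all actives have a fitted effect of over 55% in size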
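Luminescent CellTiter-Glo readout after 48 hours of compound exposure at 37 degrees C defined viability of HT-1080-NT cells. Activity was normalized to DMSO wells and cell-free media wells; concentration-response curves were fitted and assigned curve classes.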
An asterisk follows results filed as active; [ ] = remark or other dose. The entries come from a sample that favours hits as a whole. Unless noted, the call rests on the fitted dose curve; in most records, active means well fitted curve in the direction sought with a large enough effect; inconclusive means small, poorly fitted or top-dose-only effect, or another doubt; inactive means no such curve, though single readings can be large; an effect the other way counts as inactive or inconclusive. Unless noted, on the % scale 0 is the no-effect control and ±100 the full control effect.

How did CNC(=O)c1ccccc1C(=O)c1cc(C)ccc1C do in these assays?
ALOX12 inh: 2%

Results for O=c1[nH]c(COc2ccc(Cl)cc2Cl)nc2ccccc12 ?
HT1080 IDH1KD tx: 9%; IL1B secr inh: -13; TDP1 cell CPT: -15%; DT40 TDP1 no CPT: 4%; ALOX12 inh: 2%; HT1080-NT tox: -1%

What do the screens show for `CCOC(=O)c1cnc2cc(-c3ccc(Cl)cc3)nn2c1-c1ccccc1`?
TDP1 cell CPT: inconclusive; DT40 TDP1 no CPT: 13µM*; ALOX12 inh: -11%

Results for CCc1c(C)nc2nncn2c1Nc1ccc(Cl)cc1 ?
TDP1 cell CPT: inconclusive; DT40 TDP1 no CPT: 9.2µM*; ALOX12 inh: -22%

What do the screens show for `COc1ccc(NC(=O)c2cnc3ccccn3c2=O)c(OC)c1`?
HT1080 IDH1KD tx: 7%; IL1B secr inh: -17; TDP1 cell CPT: 2%; DT40 TDP1 no CPT: -9%; ALOX12 inh: -23%; HT1080-NT tox: 8%

Results for Cc1ccc(N(C)C(=O)C2CCCN(c3ncnc4c3nc3n4CCCCC3)C2)cc1C (stereo unspecified) ?
TDP1 cell CPT: inconclusive; DT40 TDP1 no CPT: 9.2µM*; ALOX12 inh: -6%

How did CC1CCc2c(sc3nc(C(C)(C)C)nc(N4CCN(C(=O)CCl)CC4)c23)C1 (stereo unspecified) do in these assays?
HT1080 IDH1KD tx: 4.6µM*; IL1B secr inh: -95*; TDP1 cell CPT: 1.8µM*; DT40 TDP1 no CPT: 2.6µM*; ALOX12 inh: inconclusive; HT1080-NT tox: 12µM*

What do the screens show for `CCn1cc(S(=O)(=O)N2CCCC(Cc3ncc(C)n3Cc3ccccc3)C2)cn1` (stereo unspecified)?
ALOX12 inh: 45%

Results for COc1cccc(N2C(=O)NC(=NC3CCCC3)C23CCN([S+](=O)([O-])c2cccc(OC)c2)C3)c1 (stereo unspecified) ?
ALOX12 inh: 1%[6.33 µM]

What do the screens show for `Cc1ccc2[nH]c(=O)c(CN(CCCN3CCOCC3)Cc3nnnn3C3CCCC3)cc2c1`?
HT1080 IDH1KD tx: inconclusive; IL1B secr inh: -4; TDP1 cell CPT: inconclusive; DT40 TDP1 no CPT: -18%; ALOX12 inh: 11%; HT1080-NT tox: 5%

Results for O=C(CSc1cnc2ccccc2n1)Nc1ccc2c(c1)OCCCO2 ?
ALOX12 inh: 16%

What do the screens show for `COc1ccc(-n2c(C)c(C)c3c2ncn2nc(-c4cccs4)nc32)cc1`?
ALOX12 inh: 18%

What do the screens show for `Cc1ccc(O)c(C(=O)c2cc(C(=O)NCCc3ccccc3)c(=O)n(CCc3ccccc3)c2)c1`?
HT1080 IDH1KD tx: 1%; IL1B secr inh: -3; TDP1 cell CPT: inconclusive; DT40 TDP1 no CPT: 16µM*; ALOX12 inh: 23%; HT1080-NT tox: 8%

Results for CCCCOc1ccc(Br)cc1/C(C)=N/NC1=NCCN1 ?
HT1080 IDH1KD tx: 6.5µM*; IL1B secr inh: -113*; TDP1 cell CPT: 4.6µM*; DT40 TDP1 no CPT: 4.1µM*; ALOX12 inh: inconclusive; HT1080-NT tox: 8.2µM*

What do the screens show for `O=C(NCc1ccc(F)cc1)c1cccc2c1C(=O)c1ccc(Cl)cc1S2(=O)=O`?
ALOX12 inh: -15%

What do the screens show for `Brc1ccc(CSc2nc3ccccc3s2)cc1`?
ALOX12 inh: -1%

How did Cc1ccccc1CNC(=O)Cn1ccc2c(C)nn(C)c2c1=O do in these assays?
ALOX12 inh: 3%

Results for Cc1[nH]c2ccccc2c1/C=C(\C#N)c1nc2ccccc2[nH]1 ?
ALOX12 inh: -24%

Results for c1csc(-c2cn3ccc4ccccc4c3n2)c1 ?
HT1080 IDH1KD tx: -29%; IL1B secr inh: -62*; TDP1 cell CPT: -14%; DT40 TDP1 no CPT: -19%; ALOX12 inh: -12%; HT1080-NT tox: -19%

Results for COc1cc(NC(=O)c2cccc3c2C(=O)N(C2CCCCC2)C3)cc(OC)c1OC ?
HT1080 IDH1KD tx: inconclusive; IL1B secr inh: -60*; TDP1 cell CPT: 23µM*; DT40 TDP1 no CPT: 7.3µM*; ALOX12 inh: 42%; HT1080-NT tox: -12%

Results for Cn1c(CNC(=O)CC[C@H]2NC(=O)c3ccccc3NC2=O)nc2ccccc21 ?
ALOX12 inh: 14%

How did Cc1c(Cl)cccc1NC(=O)CCn1c(=O)c2cccn2c2ccccc21 do in these assays?
TDP1 cell CPT: inconclusive; DT40 TDP1 no CPT: 16µM*; ALOX12 inh: -19%

Results for c1ccc(-c2ccnc(NCC3OCCc4ccccc43)n2)nc1 (stereo unspecified) ?
ALOX12 inh: 107%

How did CCn1cc(C#N)c(=O)n(Cc2nc(-c3ccccc3Cl)no2)c1=O do in these assays?
ALOX12 inh: -5%

What do the screens show for `CN(C)c1ccc(/C=C/c2ccnc3ccccc23)cc1`?
TDP1 cell CPT: inconclusive; DT40 TDP1 no CPT: 16µM*

What do the screens show for `CN(C)C(=O)c1ccc2c(c1)n(Cc1ccc(F)cc1)c(=O)c1ccnn12`?
ALOX12 inh: 8%

How did CCOc1ccc(NC(=O)CCSc2ccc(C)cc2)cc1 do in these assays?
HT1080 IDH1KD tx: 11%; IL1B secr inh: 0; TDP1 cell CPT: inconclusive; DT40 TDP1 no CPT: 16µM*; ALOX12 inh: -28%; HT1080-NT tox: 11%

What do the screens show for `O=C(N/N=C/c1coc2ccccc2c1=O)c1ccccc1Br`?
HT1080 IDH1KD tx: -1%; IL1B secr inh: -3; TDP1 cell CPT: -28%; DT40 TDP1 no CPT: -21%; ALOX12 inh: 11%; HT1080-NT tox: -1%

Source: PubChem BioAssay
